The list is not random: actives were taken first. Their share in the collection is about 6.8%.
Fluor 339 460 = intrinsic fluorescence of library compounds, ex339/em460 – biochemical, MLSMR library, data from DPM-DC assay, artefact control, profiling panel. 5.5% of 65,000 active. compound autofluorescence, ex339/em460 nm, NADH buffer; hits give high values; 1 = no-compound wells, NADH background. fluorescence fold increase at 10 µM. AID 709;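 active = at 10 µM, mean starting fluorescence two-fold or more over control wells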;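 note: signal is the first read of a kinetic run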
PMK inhibit = inhibitors of Streptococcus pneumoniae phosphomevalonate kinase; AID 539; inhibition, % at 10 µM; purified PMK, PK/LDH-coupled NADH absorbance 340 nm; 0.49% of 65,000 active;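 active = top-ranked compounds by inhibition in the single 10 µM screen, taking a fixed number of the strongest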;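 note: 0% = full reaction with DMSO carrier and 100% = background rate without enzyme reaction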
A340 absorber = compounds absorbing at 340 nm; compound absorbance at 340 nm, fold over control; fold change at 10 µM; 65,000 tested, under 10 active; AID 708;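 active = at 10 µM dose, initial 340 nm absorbance at least 2 fold that of control wells; inactive = change under 2 fold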;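 note: initial absorbance extrapolated from kinetic A340 decline of NADH oxidation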
DPM-DC inhibit = inhibitors of Streptococcus pneumoniae diphosphomevalonate decarboxylase; purified DPM-DC, PK/LDH coupled NADH fluorescence; calls only at 10 µM; 0.49% of 65,000 active; AID 556;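 active = the 320 compounds with the highest percent inhibition in the single-dose primary screen, excluding strongly autofluorescent ones, cut at about 32% in these data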;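 note: kinetic rate of NADH fluorescence loss reporting ADP formed by the decarboxylase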
MK inhibit = inhibitors of Streptococcus pneumoniae mevalonate kinase | purified MK, PK/LDH-coupled NADH absorbance 340 nm | inhibition, % at 10 µM | 0.48% of 65,000 active;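 active = ranked among the strongest by inhibition in the single 10 µM screen, a fixed top-ranked set picked for dose follow-up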
NADH coupling = inhibitors of enzymes used to reach an NAD/NADH endpoint | 0.02% of 65,000 active | coupled PK/LDH NADH assays, four targets | AID 774 | IC50, µM (doses to about 10 µM), for inactives: at the highest dose inhibition;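 active = single-dose screening hits from any of four coupled enzyme assays that gave an IC50 when retested across doses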;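 note: the DPM-DC format reads NADH fluorescence rather than 340 nm absorbance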
The depositor's hits bear a star; i = inactive; x = not tested or not shown; + = active, no number.

SMILES | Fluor 339 460 | PMK inhibit | A340 absorber | DPM-DC inhibit | MK inhibit | NADH coupling
CC(C)COc1ccc(-c2nnc(-c3ccncc3)o2)cc1 | 2.4* | 18 | 1.1 | i | 10 | 16%
CCCCN1c2cc(C)c(O)cc2C(C(=O)OCC)C1C (configuration not stated) | 1.2 | 0 | 1 | i | 3 | 1%
C=CCNc1oc(-c2ccc(OC)cc2)nc1C#N | 3.7* | 3 | 1 | x | 3 | 3%
CN(C)c1cc(NC(=O)CN2CCOCC2)c2ccccc2n1 | 1.8 | 0 | 1 | x | 4 | 3%
Cn1c(-c2ccc(N)cc2)nc2ccccc21 | 3.9* | 17 | 1 | + | 5 | 18%
CCCc1ccc2c(N)c(C#N)sc2n1 | 2.1* | 8 | 1.1 | x | 5 | 7%
CCC(C)c1c(O)nc(SCC(=O)c2ccccc2)[nH]c1=O (configuration not stated) | 1.2 | 0 | 1 | i | 6 | 2%
CCS(=O)(=O)N1CCc2cc(OC)c(OC)cc2C1 | 1.1 | 0 | 1 | i | 6 | 2%
O=C(Nc1cccc(Cl)c1)c1cnn2cccnc12 | 1.1 | 5 | 1.1 | i | 13 | 7%
Cc1ccc(-c2oc3ncnc(N)c3c2-c2ccc(C)cc2)cc1 | 3.5* | 3 | 1.1 | x | 5 | 4%
Nc1c(C(=O)OCC2CCCO2)c2nc3ccccc3nc2n1C1CCCC1 (configuration not stated) | 3.8* | 2 | 1.1 | x | 0 | 1%
C=C(Cl)COc1ccc2c(C)cc(=O)oc2c1 | 1.7 | 6 | 1 | i | 11 | 7%
CSc1nn(CCc2ccncc2)c(=S)s1 | 1.1 | 1 | 1.1 | i | 2 | 1%
c1nc(N2CCOCC2)c2sc3nc(N4CCOCC4)c4c(c3c2n1)CCCC4 | 1.2 | 13 | 1 | i | 6 | 7%
CC(C)CN(CC(C)C)S(=O)(=O)N1CCC(C(=O)NC2CCCCCCC2)CC1 | 1 | 30* | 0.99 | i | 1 | 10%
CC(C)(C)OC(=O)N1CCN(c2ccc(NC(=O)c3cc4ccccc4oc3=O)cc2)CC1 | 1 | 0 | 1 | i | 8 | 3%
O=C(Cn1ncc2c1-c1ccccc1OC2)N1CCN(Cc2ccc3c(c2)OCO3)CC1 | 1.1 | 14 | 1.1 | i | 8 | 8%
Cc1onc(-c2ccccc2Cl)c1C(=O)Nc1ccc(-c2cn3cccnc3n2)cc1 | 5.2* | 18 | 1.1 | x | 0 | 9%
N#Cc1cc2ccc(N3CCOCC3)cc2cc1C#N | 2.5* | 4 | 1 | x | 10 | 3%
COc1ccccc1N1CCN(C(=O)CSc2nnc(NC(=O)C3CC3)s2)CC1 | 1.1 | 11 | 0.99 | i | 5 | 5%
N#Cc1nc(-c2ccco2)oc1NCCN1CCOCC1 | 3* | 13 | 1 | i | 10 | 17%
Cn1c(=O)n(Cc2ccc(F)cc2)c(=O)c2c1nc1n2CCCN1C1CCCCC1 | 1.1 | 3 | 1 | i | 11 | 5%
COc1ccc(C2NC(=O)NC3=C2CCc2ccccc23)cc1 (configuration not stated) | 3.8* | 14 | 1.1 | x | 8 | 11%
O=C(Nc1ccc(N2CCN(Cc3ccccc3Cl)CC2)cc1)c1cccnc1 | 1 | 4 | 1 | i | 6 | 3%
CCCCCCOC(=O)C(C#N)c1nc2ccccc2nc1N1CCN(CC)CC1 (configuration not stated) | 1.3 | 17 | 0.99 | i | 9 | 9%
SMILES | Fluor 339 460 | PMK inhibit | A340 absorber | DPM-DC inhibit | MK inhibit | NADH coupling
CCOC(=O)c1cnn2c(C(F)(F)F)cc(-c3cn(C)nc3C)nc12 | 3.7* | 8 | 1.2 | x | 13 | 11%
Cc1coc2c(C)c3oc(=O)c4c(c3cc12)CCC4 | 1.9 | 9 | 1.1 | i | 7 | 8%
CC1(C)CC(=O)c2cc(OCC(=O)NCc3cccnc3)ccc2O1 | 5.1* | 7 | 1 | x | 0 | 4%
COc1ccc(-c2ccc(-c3noc(-c4cccs4)n3)c(OC)n2)cc1 | 3* | 1 | 1 | x | 6 | 2%
CCOC(=O)c1cnc(-n2nc(C)cc2C)nc1NC1CCCCC1 | 2* | 10 | 1 | i | 8 | 6%
Cc1cc2n(n1)C(c1sccc1C)Nc1ccccc1-2 (configuration not stated) | 1.8 | 2 | 1 | i | 3 | 3%
CCN(CC)Cc1c(O)ccc2c(C)c(CC(=O)OC)c(=O)oc12 | 2.4* | 5 | 1.2 | x | 6 | 6%
O=c1c2c(nc3cc(-c4ccccc4)[nH]n13)CCC2 | 3.4* | 10 | 0.99 | i | 6 | 12%
Cc1[nH]c2ccccc2c1-c1nc2ccccc2[nH]1 | 1.4 | 10 | 0.99 | i | 8 | 6%
O=C(Cn1ncc2c(=O)oc3ccccc3c21)NCCN1CCN(c2ccccc2F)CC1 | 1.1 | 3 | 1 | i | 9 | 6%
CCNc1nc(C)c2cc(Br)c(=O)n(CC)c2n1 | 2.1* | 5 | 1.2 | x | 7 | 6%
COc1ccc(CN2CCN(C(=O)c3cccs3)CC2)cc1Br | 1.1 | 13 | 1.1 | i | 49* | 21%
COc1ccc(OC)c2c(C)cc(N3CCCN(C)CC3)nc12 | 2.2* | 0 | 1.1 | x | 1 | 1%
CC1(C)CC(=O)c2cc(OCC(=O)O)ccc2O1 | 4.8* | 14 | 1 | x | 0 | 7%
CCCCC(CC)C(=O)NCCCN1CCN(CCCNC(=O)C(CC)CCCC)CC1 (configuration not stated) | 1.1 | 13 | 1 | i | 9 | 7%
Cn1c(/N=C/c2ccc3c(c2)OCO3)nc2ccccc21 | 2.1* | 8 | 1.1 | x | 10 | 9%
CCOc1ccccc1N1CCN(S(=O)(=O)c2ccc3c4c(cccc24)C(=O)N3)CC1 | 1.3 | 8 | 1.1 | i | 3 | 8%
O=C(NCc1ccc(F)cc1)c1cnc2sccn2c1=O | 2.1* | 2 | 1.1 | x | 8 | 5%
CCC(=O)N1CCN(c2cc3c(cc2F)c(=O)c(C(=O)O)cn3CC)CC1 | 4.8* | 5 | 1.1 | x | 0 | 3%

High-throughput results deposited in PubChem by SRMLSC.
